Test results from PubChem BioAssay (EPA / NIEHS).
Calls of active or inactive are those of the source. Rule for the calls: active = hit-call score of the fitted dose curve at least 0.9, where 1 is the maximum; inactive = score below 0.9.

read-out: Interleukin-1 alpha (IL1a), IL1A (gene 3552); test: BSK_KF3CT_IL1a: BioMAP Diversity Plus: KF3CT Assay for Interleukin-1 alpha (IL1a) Biomarker Activity (AID 2283070); conditions: primary human keratinocytes with fibroblasts; actives raise or lower the signal
Description: BSK_KF3CT is a cell-based, multiplexed-readout assay that uses keratinocytes and foreskin fibroblasts, a human skin primary cell co-culture, with measurements taken at 24 hours after chemical dosing in a 96-well plate.BSK_KF3CT_IL1a is an assay component measured in the BSK_KF3CT assay. It measures IL-1a antibody related to regulation of gene expression using ELISA technology.Data from the assay component BSK_KF3CT_IL1a was analyzed into 1 assay endpoint. This assay endpoint, BSK_KF3CT_IL1a, was analyzed with bidirectional fitting relative to DMSO as the negative control and baseline of activity. Using a type of binding reporter, gain or loss-of-signal activity can be used to understand changes in the signaling as they relate to the gene IL1A. Furthermore, this assay endpoint can be referred to as a primary readout, because this assay has produced multiple assay endpoints where this one serves a signaling function. To generalize the intended target to other relatable targets, this assay endpoint is annotated to the cytokine intended target family, where the subfamily is interleukins.
The levels of cell surface (or secreted, indicated by the prefix "s") biomarker endpoints were measured by ELISA. Overt cytotoxicity to cells in confluent adherent cultures (all systems other than the BT system) was assessed by measuring total protein levels using sulforhodamine B (SRB) staining in parallel cultures at the time of biomarker measurements, indicated as SRB endpoints. For proliferation assays for adherent cell types, individual cell types are cultured at sub-confluence and relative cell numbers quantified by SRB staining at time points optimized for each system (48 h: 3C and CASM3C systems; 72 h: BT and HDF3CGF systems; 96 h: SAg system). SRB was performed by staining cells with 0.1% SRB after fixation with 10% TCA and reading wells at 560 nm.Viability and proliferation of PBMC (T cells) was quantified by Alamar Blue reduction for the SAg and BT systems. For PBMC viability (referred to as PBMC Cytotoxicity within the assay endpoint names), cells were plated (75,000/well in a 96-well plate) and then chemical samples added for 1 h before addition of activators, SEB and TSST-1 (20 ng/mL final concentration each). Cells were incubated for 90 h. Then, Alamar Blue (20 uL/well) (Invitrogen, Cat DAL1100) was added for 6 h, and the plates were read with a fluorescence microplate reader at 546/580 nm (excitation/emission). For PBMC proliferation, cells were plated and activated as above but incubated for only 16 h prior to addition of Alamar Blue. Plates were read after 6 h.

| Structure (SMILES) | outcome | AC50 |
| --- | --- | --- |
| OC[C@H]1O[C@H](O[C@]2(CCl)O[C@H](CCl)[C@@H](O)[C@@H]2O)[C@H](O)[C@@H](O)[C@H]1Cl | inactive |  |
| C=C[Si](OCC)(OCC)OCC | inactive |  |
| CC(C)c1ccc(C(C)C)cc1 | inactive |  |
| c1ccc2c(c1)c1cccc3ccc4cccc2c4c31 |  | 16 nM (active) |
| BrC1CCC(Br)C(Br)CCC(Br)C(Br)CCC1Br (stereo not given) | inactive |  |
| CCCCC/C=C/C=C/C=O |  | 29500 nM (active) |
| CCCCCCCCCCCCCCCCCC(=O)OCC(CC)CCCC (stereo not given) | inactive |  |
| Nc1cc([N+](=O)[O-])ccc1Cl | inactive |  |
| COc1cc(C=O)ccc1OC(=O)C(C)C | inactive |  |
| CC[Si](OC(C)=O)(OC(C)=O)OC(C)=O | inactive |  |
| O=P(c1ccccc1)(c1ccccc1)c1ccccc1 | inactive |  |
| CC(=O)Nc1ccccc1O | inactive |  |
| C=C(C)C(=O)O[C@H]1C[C@@H]2CC[C@@]1(C)C2(C)C |  | 20000 nM (active) |
| CC(C)Oc1ccccc1O | inactive |  |
| CCCCC(CC)COC(=O)/C=C\C(=O)OCC(CC)CCCC (stereo not given) | inactive |  |
| OC1OC[C@@H](O)[C@H](O)[C@H]1O (stereo not given in full) | inactive |  |
| O=C1CCCCCCCCCCCCCCO1 | inactive |  |
| C[C@H]1C[C@@H]2[C@H]([C@@H](O)C[C@@]3(C)[C@H]2CC[C@]3(O)C(=O)CO)[C@@]2(C)C=CC(=O)C=C12 | inactive |  |
| Cc1ccc2n[nH]nc2c1 | inactive |  |
| COC(=O)c1ccc(C)cc1 | inactive |  |

| Structure (SMILES) | outcome | AC50 |
| --- | --- | --- |
| CC1COc2ccccc2N1C(=O)C(Cl)Cl (stereo not given) |  | 629 nM (active) |
| O=C=NC1CCC(CC2CCC(N=C=O)CC2)CC1 (stereo not given) | inactive |  |
| NCCNCCN | inactive |  |
| C=CCOC(=O)CCC1CCCCC1 | inactive |  |
| c1ccc2sc(SN(C3CCCCC3)C3CCCCC3)nc2c1 | inactive |  |
| Nc1cc([N+](=O)[O-])ccc1O | inactive |  |
| Cc1cc(C2(c3cc(C)c(O)cc3C)OS(=O)(=O)c3ccccc32)c(C)cc1O | inactive |  |
| CNC[C@H](O)c1cccc(O)c1 | inactive |  |
| CC(=O)[C@H]1CC[C@H]2[C@@H]3CC=C4C[C@@H](O)CC[C@]4(C)[C@H]3CC[C@]12C | inactive |  |
| CCCCCCCCC=O | inactive |  |
| CCCCC(CC)COCCC#N (stereo not given) | inactive |  |
| CC(=O)O[C@]1(C(C)=O)CC[C@H]2[C@@H]3C[C@H](C)C4=CC(=O)CC[C@]4(C)[C@H]3CC[C@@]21C | inactive |  |
| CC(C)(COC(=O)c1ccccc1)COC(=O)c1ccccc1 | inactive |  |
| O=C(O)c1cn(-c2ccc(F)cc2)c2cc(N3CCNCC3)c(F)cc2c1=O | inactive |  |
| CN(CCOc1ccc(CC2SC(=O)NC2=O)cc1)c1ccccn1 (stereo not given) |  | 582 nM (active) |
| CC(=O)/C=C/C1=C(C)CCCC1(C)C | inactive |  |
| CCCCCCCCCC=O | inactive |  |
| O=C(O)c1cn(C2CC2)c2cc(N3CCNCC3)c(F)cc2c1=O | inactive |  |
| O=[N+]([O-])c1cc(C(F)(F)F)ccc1Cl | inactive |  |
| O=C(O)C[C@H](O)C[C@H](O)/C=C/c1c(C2CC2)nc2ccccc2c1-c1ccc(F)cc1 | inactive |  |
